Results from article PMC12670160, “A drug-repurposing screen of FDA- and EMA-approved drugs identifies two NF-κB inhibitors active against eumycetoma” (Journal of Antimicrobial Chemotherapy, 2025).

test system: M. mycetomatis strain mm55; set-up: species or system Madurella mycetomatis MM55 hyphae; CellTiter-Glo 3D luminescence viability of fungal hyphae, single-point 2 uM library screen, per cent of growth control; conditions: primary screen, metabolic activity vs growth control; 96 h, 2 µM; inhibitor
Description: To determine the in vitro susceptibility of M. mycetomatis to the compounds, a hyphal inoculum was prepared as described elsewhere.[19] This M. mycetomatis hyphal suspension (60 µL) was added to each of the wells in the 384-well plate, leading to a final testing concentration of 2 µM per compound. Each plate also contained a growth control (60 µL of M. mycetomatis hyphal suspension, plus 0.6 µL of DMSO) and a negative control (60 µL of culture medium, plus 0.6 µL of DMSO). Plates were then incubated for 4 days at 37°C, after which 30 µL of CellTiter-Glo 3D Cell Viability reagent was added to every well.[19] After 25 min of incubation at room temperature, the luminescence was measured with a CytoFluor Series 4000 luminometer (PerSeptive Biosystems, Framingham, MA, USA). To determine the metabolic activity, the following formula was used: where, GC is growth control and NC is negative control. The luminescence measured for the GC is considered as 100% metabolic activity. The luminescence for the NC is considered as 0% metabolic activity. […] The Oncode Drug Repurposing library was based on the drug repurposing library from the Drug Repurposing Hub of the Broad Institute and recreated by the Oncode institute.[13] The library contained 5631 drugs.[18] […]

Row | SMILES | % viability
1 | C[C@]12CC[C@@H]3c4ccc(OC(=O)N(CCCl)CCCl)cc4CC[C@H]3[C@@H]1CC[C@@H]2OP(=O)(O)O [ONC0003506, estramustine phosphatena] | 76.07%
2 | C[N+]1(C)CCc2cc3c(cc2[C@H]1[C@@H]1OC(=O)c2c1ccc1c2OCO1)OCO3 [ONC0000006, bicucullinemethochloride] | 85.19%
